The values below come from PubChem BioAssay (NCATS).

Results filed as inconclusive are left out. Entries that show only a call come without a potency. The source made the active and inactive calls. The call rests on the fitted dose curve; in most records, active means well fitted inhibition curve with a large enough effect; inconclusive means small, poorly fitted or top-dose-only effect; inactive means no such curve, though single readings can be large or run the other way.
Potency means the concentration at half of the fitted maximal effect.

The nature of the assay: qHTS for Inhibitors of ATXN expression: Validation (AID 588378). Further: nearly all actives have a fitted effect of over 75% in size. The note with it: cell-based ATXN2 expression reporter assay, luminescence; series mostly up to 57.1 µM. A digest of the protocol:
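HEK293 cells carrying ATXN2-firefly luciferase reporter, treated with compound 24 h at 37 °C. Viability read first by CellTiter-Fluor (405/525 nm), then reporter expression by Bright-Glo luminescence; controls were a known ATXN2 expression inhibitor and a luciferase inhibitor.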
`O=P(O)(O)C(Cl)(Cl)P(=O)(O)O`: the Potency entry is “inactive”.
As to `CN(C)c1ccc(/C=C2\C(=O)Nc3ccccc32)cc1`, the Potency result was “inactive”.
The same measure for `COc1ccccc1N1CCN(CCN(C(=O)c2ccc(I)cc2)c2ccccn2)CC1`: “inactive”; for `COc1cc(C(O)CO)ccc1OS(=O)(=O)O` (centres undefined): “inactive”.
The same measure for `NC(=O)C1=CN(C2OC(COP(=O)(O)OP(=O)(O)OC[C@H]3O[C@@H](n4cnc5c(N)ncnc54)[C@H](OP(=O)(O)O)[C@@H]3O)C(O)C2O)C=CC1` (some centres undefined): “inactive”; for `O=S(=O)(c1cccc2c(I)cccc12)N1CCCNCC1`: 12.6 µM (active).
The result for `O=C(O)CCCC[C@@H]1CCSS1` reads “inactive”; that for `O=C1O/C(=C/Br)CCC1c1cccc2ccccc12` (centres undefined), 25.1 µM (active); that for `Cn1c(=O)c2[nH]c(-c3ccccc3)nc2n(C)c1=O`, “inactive”.
In the case of `C=CC(C)=C[C@@]1(C)SC(=O)C(C)=C1O`, the Potency entry was “inactive”.
The same measure for `O=C(/C=C/c1ccc(O)cc1)c1ccc(O)cc1O`: “inactive”; for `O=C(O)[C@@H]1C[C@H](C(=O)O)N1`: “inactive”.
Turning to `CO/N=C(\C(=O)N[C@@H]1C(=O)N2C(C(=O)O)=C(COC(C)=O)CS[C@H]12)c1csc(N)n1`, the Potency entry was “inactive”.
For the molecule `CC1OC1P(=O)(O)O` (centres undefined), the Potency entry is “inactive”.
The same measure for `CC(=O)N[C@H](C(=O)O)C(C)(C)SN=O`: “inactive”; for `CN(C)C(N)=NCCC[C@H](N)C(=O)O`: “inactive”.
The same measure for `CN(C)CCCO[C@@H]1[C@H]2OC(C)(C)O[C@H]2O[C@@H]1[C@H](O)CO`: “inactive”; for `NC[C@@H]1O[C@H](C23CC4CC(CC(C4)C2)C3)Cc2c1ccc(O)c2O`: 20 µM (active); for `CNC(=O)[C@H]1O[C@@H](n2cnc3c(NCc4ccc(N)cc4)ncnc32)[C@H](O)[C@@H]1O`: “inactive”.
The result for `OC[C@H]1O[C@@H](n2cnc3c(Nc4ccccc4)ncnc32)[C@H](O)[C@@H]1O` reads “inactive”.
In the case of `CC(C)CC(NP(=O)(O)O[C@@H]1O[C@@H](C)[C@H](O)[C@@H](O)[C@H]1O)C(=O)NC(Cc1c[nH]c2ccccc12)C(=O)O` (some centres undefined), the Potency entry was “inactive”.
Consider `O=C(O)CNC(=O)C(CS)Cc1ccccc1` (centres undefined), for which the Potency result was “inactive”.
The same measure for `CN1CCc2ccccc2Cc2[nH]c3ccccc3c2CC1`: “inactive”; for `NCCSSCCN`: “inactive”.
The same measure for `NC(=S)NCCC[C@H](N)C(=O)O`: “inactive”; for `CCOC(=O)N1CCN(/[N+]([O-])=N/Oc2ccc([N+](=O)[O-])cc2[N+](=O)[O-])CC1`: “inactive”; for `O=C1/C(=C/c2ccsc2)CC/C1=C\c1cccs1`: “inactive”.
The same measure for `NC[C@H]1O[C@@H](n2cnc3c(N)ncnc32)[C@H](O)[C@@H]1O`: “inactive”; for `O=C1NC(=O)/C(=C/c2ccc(-c3ccc(F)cc3O)o2)S1`: “inactive”.
As for `N#C/C(=C\c1c[nH]c2ccccc12)C(=O)c1ccc(O)c(O)c1`, the Potency entry was “inactive”.
The same measure for `CC1(C)CCC=[N+]1[O-]`: “inactive”.
Take `C=CC(N)CCC(=O)O` (centres undefined): the Potency result is “inactive”.
Turning to `N=C(N)SCCc1ccc(CCSC(=N)N)cc1`, the Potency result was “inactive”.
The same measure for `CCNC(=O)[C@H]1O[C@@H](n2cnc3c(N)nc(NCCc4ccc(CCC(=O)O)cc4)nc32)[C@H](O)[C@@H]1O`: “inactive”.
